Results taken from PubChem BioAssay.
Activity calls are given as the source filed them.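 How the source made its calls, unless noted: active means inhibition of the reporter signal at or above 50%; inactive means inhibition below 50%.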

What was measured:
[1] = inhibitors of TNFa-induced NFkB p65 translocation, primary screen, imaging, HUVEC, MLSMR starter and 10KST1 sets (AID 438;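 active means inhibition above 20% together with a positive visual image hit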;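 further: compound added about 3h40 before a 20 min TNFalpha stimulation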;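 on inhibition: signal is the nuclear over cytoplasmic p65 intensity ratio per well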); details: HUVEC TNFa-induced p65 nuclear translocation; cell count: measured here: nuclei count (cytotoxicity indicator), at 2.08 µM; inhibition: at 2 µM, stronger effect = higher value, 0% TNFa-plus-vehicle, 100% no-TNFa wells
[2] = inhibitors of mutant huntingtin aggregation, primary screen, imaging, exon1htt(103Q)mCFP cells, high-content imaging (AID 483;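 active means visual image review flags a hit and inhibition of aggregation exceeds 20%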;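 further: compound exposure lasted 3 days before fixation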;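 on nuclei count: percent of the per-plate median nuclei count of sample wells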); details: exon1htt(103Q)mCFP cell line, aggregate imaging, at 2 µM; inhibition of aggregation: stronger effect = higher value; nuclei count: measured here: cell count, toxicity
[3] = inhibitors of E-selectin induction by TNFa, primary screen, imaging, HUVEC, immunofluorescence, MLSMR starter and 10KST1 sets (AID 487;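 active means visually confirmed hit in the image check and inhibition above 20%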;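 on inhibition: signal is fraction of cell area covered by stained E-selectin grains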;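 on nuclei count: 100% = median nuclei count of all wells on the same plate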); details: HUVEC TNFalpha-induced E-selectin immunofluorescence imaging, at 2 µM; inhibition: stronger effect = higher value; nuclei count: measured here: cell number, toxicity
[4] = target: Voltage-gated potassium channel subunit beta-2 (Rattus norvegicus) (UniProt P62483); test: KvBeta enzyme negative modulators, primary screen, biochemical, NADPH fluorescence (AID 622;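 active means fluorescence slope higher than the sample average by over 3 SD, cut at about -0.22 in these data, passing the limit was not always enough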;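 further: slope of raw intensity against log time taken from 70 to 1610 s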); details: recombinant KvBeta, 4-cyanobenzaldehyde reduction, at 10 µM, stronger effect = higher value
[5] = target: Voltage-gated potassium channel subunit beta-2 (Rattus norvegicus) (UniProt P62483); test: KvBeta positive modulators, primary screen, biochemical, NADPH fluorescence (AID 623;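 active means NADPH fluorescence slope more negative than the mean of all samples by about 3 SD, 99.7% confidence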;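 further: fluorescence intensity change per second fitted from 20 to 320 s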); details: Recombinant KvBeta, NADPH fluorescence decrease slope, 10 min; at 10 µM; stronger effect = lower value
[6] = target: Alpha-2C adrenergic receptor (Homo sapiens) (UniProt P18825); test: modulators of alpha2C/GIRK thallium flux, primary screen, cell-based, HEK293 alpha2C/GIRK1/2 (AID 624;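 active means fluorescence slope after compound addition differing from the mean of all screened samples at 99.7% confidence, in either direction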;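 further: slope of fluorescence ratio to pre-addition baseline per second over 15 to 24 s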); details: thallium flux BTC fluorescence, at 10 µM, actives lie on both sides
[7] = inhibitors of Sendai virus-induced IRF3 signaling, primary screen, TLR/RLR signaling modifier project, cell-based, Sendai virus stimulus, luciferase, 10K MLSCN set (AID 602276;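 active means inhibition at or above 50% at 10 µM; inactive means inhibition below 50%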;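 further: firefly luciferase from ISG56 promoter only with Renilla not read in this screen; 0% = Sendai virus plus DMSO and 100% = medium plus DMSO without virus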); details: HEK293 RL24 IRF3 luciferase reporter, at 10 µM, stronger effect = higher value
[8] = inhibitors of poly I:C-induced TLR3 signaling, primary screen, cell-based, poly I:C stimulus, luciferase, 10K MLSCN set (AID 602277); details: HEK293-TLR3 RL24 IRF3 luciferase reporter, at 10 µM, stronger effect = higher value

Alpha-2C adrenergic receptor (Homo sapiens), sequence (P18825 whole entry, looked up): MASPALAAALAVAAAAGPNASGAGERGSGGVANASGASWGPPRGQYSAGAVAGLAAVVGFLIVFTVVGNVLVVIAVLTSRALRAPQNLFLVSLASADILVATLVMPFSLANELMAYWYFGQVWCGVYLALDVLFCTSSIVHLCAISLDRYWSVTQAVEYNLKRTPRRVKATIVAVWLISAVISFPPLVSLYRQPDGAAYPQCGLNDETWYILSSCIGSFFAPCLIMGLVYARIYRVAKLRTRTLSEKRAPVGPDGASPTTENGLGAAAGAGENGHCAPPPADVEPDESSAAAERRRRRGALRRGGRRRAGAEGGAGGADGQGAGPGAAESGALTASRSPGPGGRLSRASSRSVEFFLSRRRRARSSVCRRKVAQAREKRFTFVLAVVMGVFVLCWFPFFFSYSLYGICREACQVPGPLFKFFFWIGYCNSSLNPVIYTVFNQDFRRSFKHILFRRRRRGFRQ
Voltage-gated potassium channel subunit beta-2 (Rattus norvegicus), sequence (P62483 whole entry, looked up): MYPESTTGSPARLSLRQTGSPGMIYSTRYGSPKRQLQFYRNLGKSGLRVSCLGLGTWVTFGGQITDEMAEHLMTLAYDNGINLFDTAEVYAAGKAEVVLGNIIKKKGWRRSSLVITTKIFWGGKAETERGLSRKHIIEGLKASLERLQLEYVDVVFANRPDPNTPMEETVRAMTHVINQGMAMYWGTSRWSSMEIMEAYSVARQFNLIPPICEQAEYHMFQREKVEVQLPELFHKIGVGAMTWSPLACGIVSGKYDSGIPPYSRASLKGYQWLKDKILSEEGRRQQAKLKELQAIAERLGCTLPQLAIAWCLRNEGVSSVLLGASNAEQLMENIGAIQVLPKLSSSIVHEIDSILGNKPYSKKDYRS

Structure (SMILES) | cell count [1] | inhibition [1] | inhibition of aggregation [2] | nuclei count [2] [%] | inhibition [3] | nuclei count [3] [%] | fluorescence slope [4] | NADPH fluorescence slope [5] | slope [6] | inhibition [7] | inhibition [8]
COc1ccc(CCNc2oc(-c3ccccc3OC)nc2C#N)cc1 | 216 | -4.3% (inactive) | 4% (inactive) | 86.1 | -19.1% (inactive) | 88.6 | -0.413 (inactive) | 2.3e-05 (inactive) | 0.00318 (inactive) | -0.337% (inactive) | 12.4% (inactive)
CCCn1c(SCC(=O)N2CCc3ccccc3C2)nc2c1c(=O)n(C)c(=O)n2C | 430 | -9.2% (inactive) | -13.1% (inactive) | 115 | -47.7% (inactive) | 117 | -0.303 (inactive) | 8.7e-06 (inactive) | 0.00547 (inactive) | 2.01% (inactive) | -39% (inactive)
O=C(CSc1nnc(C2COc3ccccc3O2)o1)N1CCCc2ccccc21 (stereo not drawn) | 438 | -1.8% (inactive) | 0.8% (inactive) | 87.9 | -80.9% (inactive) | 136 | -0.298 (inactive) | -4e-06 (inactive) | 0.00363 (inactive) | 12.5% (inactive) | 34.9% (inactive)
N#Cc1c(N2CCCC2)nc(N)c2c(N)nc(N3CCCC3)cc12 | 581 | -9.2% (inactive) | -6.2% (inactive) | 84.2 | -144% (inactive) | 160 | -0.0789 (active) | 1.7e-06 (inactive) | 0.0051 (inactive) | -6.36% (inactive) | 2.26% (inactive)
CCCN(CCC)CCCNS(=O)(=O)c1ccc2c(c1)oc(=O)n2C | 377 | -2.4% (inactive) | 6.1% (inactive) | 102 | -61.9% (inactive) | 112 | -0.432 (inactive) | -9.3e-05 (inactive) | 0.00475 (inactive) | 16.6% (inactive) | 23% (inactive)
CCOc1cc(C2NC(=O)N(C)C(C)=C2C(=O)OC)cc(Br)c1O (stereo not drawn) | 620 | -17.6% (inactive) | -9.6% (inactive) | 110 | -13.7% (inactive) | 104 | -0.611 (inactive) | -4.2e-05 (inactive) | 0.00546 (inactive) | -0.511% (inactive) | 5.13% (inactive)
COc1cc(N=c2ssnc2Cl)cc(OC)c1 | 148 | -7.4% (inactive) | 0.8% (inactive) | 74.7 | 4.2% (inactive) | 82.2 | -0.557 (inactive) | -8.9e-05 (inactive) | 0.0056 (inactive) | -6.83% (inactive) | 8.97% (inactive)
COC1CCCCC1NS(=O)(=O)c1ccccc1 (stereo not drawn) | 317 | 1.4% (inactive) | 12.2% (inactive) | 113 | 19.4% (inactive) | 114 | -0.312 (inactive) | -3.1e-06 (inactive) | 0.00597 (inactive) | 11.1% (inactive) | 27.4% (inactive)
NC(=O)C1(N2CCCCC2)CCN(CC(=O)Nc2cc(Cl)ccc2Cl)CC1 | 357 | -3% (inactive) | 14.8% (inactive) | 86.2 | 26.7% (inactive) | 74.8 | -0.583 (inactive) | -5.7e-05 (inactive) | 0.00416 (inactive) | -15.6% (inactive) | -7.63% (inactive)
COCCn1c(=O)[nH]c2cc(C(=O)N3CCN(Cc4ccc5c(c4)OCO5)CC3)ccc2c1=O | 742 | -1.6% (inactive) | -2% (inactive) | 122 | -20.8% (inactive) | 115 | -0.643 (inactive) | -1.6e-05 (inactive) | 0.00392 (inactive) | 2.81% (inactive) | -1.78% (inactive)
CCOC(=O)c1cc(-c2ccco2)nc2c1c(C)nn2CCC#N | 590 | -10.8% (inactive) | -3.4% (inactive) | 103 | -15.3% (inactive) | 146 | -0.214 (active) | 2.1e-05 (inactive) | 0.00625 (inactive) | -22.4% (inactive) | -3.59% (inactive)
COc1ccc(C)cc1S(=O)(=O)N(C)CC(=O)Nc1ccc2c(c1)OCO2 | 505 | -15.7% (inactive) | 8.7% (inactive) | 94.7 | 26.3% (inactive) | 84.9 | -0.616 (inactive) | -5e-05 (inactive) | 0.00341 (inactive) | 12.3% (inactive) | 12.3% (inactive)
COc1ccc(CNC(=O)CCc2nc(-c3ccccc3F)no2)c(OC)c1 | 354 | 1.7% (inactive) | 19.9% (inactive) | 98 | 37.2% (inactive) | 86.3 | -0.378 (inactive) | -2e-05 (inactive) | 0.00384 (inactive) | 8.05% (inactive) | 0.538% (inactive)
CC(C)[C@H](NC(=O)NCc1ccc(Cl)cc1)C(=O)O | 190 | -16.4% (inactive) | 20.4% (inactive) | 70.5 | 11.6% (inactive) | 87.2 | -0.604 (inactive) | -3.7e-05 (inactive) | 0.00337 (inactive) | 13% (inactive) | 19.3% (inactive)
CN1CCc2c(sc3c2C(=O)NC(c2cccc(OC(=O)c4cccs4)c2)N3)C1 (stereo not drawn) | 497 | -2.5% (inactive) | -4.1% (inactive) | 101 | -21.9% (inactive) | 108 | -0.422 (inactive) | -4.2e-05 (inactive) | 0.00392 (inactive) | -5.69% (inactive) | 10.3% (inactive)
Cc1cccc(NC(=O)c2cc3ccccc3o2)c1 | 549 | -23% (inactive) | 10.7% (inactive) | 103 | 15.3% (inactive) | 157 | -0.506 (inactive) | 1.8e-05 (inactive) | 0.00578 (inactive) | -17.2% (inactive) | -74.5% (inactive)
CC(C)(C)NC(=O)COC(=O)c1ccc(O)cc1 | 714 | -6.7% (inactive) | -18.1% (inactive) | 98.1 | 10% (inactive) | 101 | -0.625 (inactive) | 7.6e-06 (inactive) | 0.00738 (inactive) | -6.22% (inactive) | -8.12% (inactive)
CCN(CC)C(=O)Cn1ncc2c1-c1ccccc1OC2 | 597 | 0.5% (inactive) | -64.7% (inactive) | 102 | -54.6% (inactive) | 123 | -0.588 (inactive) | -4.7e-05 (inactive) | 0.00665 (inactive) | 7.79% (inactive) | 16.3% (inactive)
COc1ccc(NC(=O)C2CCCCN2S(=O)(=O)c2ccc(F)cc2)cc1 (stereo not drawn) | 630 | 3.7% (inactive) | 27.3% (inactive) | 76.6 | -67.7% (inactive) | 105 | -0.584 (inactive) | -2.4e-05 (inactive) | 0.00664 (inactive) | 15.6% (inactive) | 42.2% (inactive)
CN(C)Cc1cn(CCC(=O)O)c2ccccc12 | 331 | 5.3% (inactive) | -18.2% (inactive) | 90.8 | 9.1% (inactive) | 103 | -0.481 (inactive) | 4.3e-05 (inactive) | 0.00704 (inactive) | -16.1% (inactive) | 19.4% (inactive)
COc1ccc(-c2nnc(SCC(=O)Nc3cc(C)on3)n2C)cc1OC | 364 | 2.6% (inactive) | -9.8% (inactive) | 87.3 | -12.1% (inactive) | 108 | -0.473 (inactive) | -1.3e-05 (inactive) | 0.00613 (inactive) | -4.06% (inactive) | 25% (inactive)
CCOC(=O)N1CCC(NC(=O)C2CCC(Cn3c(=O)[nH]c4ccccc4c3=O)CC2)CC1 (stereo not drawn) | 609 | -0.3% (inactive) | -10.3% (inactive) | 105 | -89.5% (inactive) | 101 | -0.546 (inactive) | 3.1e-05 (inactive) | 0.00617 (inactive) | 6.35% (inactive) | 20.6% (inactive)
COCCNC(=O)C(C)N(c1ccc(Oc2ccccc2)cc1)S(C)(=O)=O (stereo not drawn) | 333 | 2.5% (inactive) | -15.1% (inactive) | 98.6 | -21.7% (inactive) | 111 | -0.445 (inactive) | -6.4e-05 (inactive) | 0.00568 (inactive) | 14.7% (inactive) | 23.7% (inactive)
Cc1csc(NC(=O)CCS(=O)(=O)c2ccc(Br)cc2)n1 | 721 | 0% (inactive) | -30.9% (inactive) | 91.7 | 5.7% (inactive) | 115 | -0.609 (inactive) | 1.8e-05 (inactive) | 0.00541 (inactive) | -20.4% (inactive) | -7.68% (inactive)
CCc1ccc(C2CC(c3cccc(OC)c3)n3nc(N)nc3N2)cc1 (stereo not drawn) | 528 | 7.5% (inactive) | 3.7% (inactive) | 111 | -40.1% (inactive) | 104 | -0.599 (inactive) | -4e-05 (inactive) | 0.00641 (inactive) | 11.5% (inactive) | 25.7% (inactive)
O=C(Nc1ccccc1-c1nc2ccccc2o1)c1ccc2c(c1)OCCO2 | 530 | -7.2% (inactive) | -29.9% (inactive) | 99.2 | 48.6% (inactive) | 87.4 | -0.131 (inactive) | 1.2e-05 (inactive) | 0.0146 (inactive) | 11.3% (inactive) | 13.7% (inactive)
CC1(C)NC(=O)N(CC(O)COc2ccc(-c3ccccc3)cc2)C1=O (stereo not drawn) | 260 | -0.5% (inactive) | 4.5% (inactive) | 89.9 | -18.2% (inactive) | 125 | -0.425 (inactive) | -6.5e-05 (inactive) | 0.00308 (inactive) | -15.6% (inactive) | 1.46% (inactive)
Nc1nc(Nc2ccc(Cl)cc2Cl)nc(C(F)(F)F)n1 | 348 | 0.6% (inactive) | -0.7% (inactive) | 96.9 | -19.5% (inactive) | 105 | -0.348 (inactive) | -1.8e-06 (inactive) | 0.00538 (inactive) | -32.5% (inactive) | -84.9% (inactive)
